This is a sample that favours compounds with a hit; in the whole collection about 21% have one here.
FBPA Giardia inh: inhibitors of Giardia lamblia fructose-1,6-bisphosphate aldolase; A8B2U2; purified Giardia FBPA; Potency, µM (series often up to 59.6 µM), hits mostly inhibitors; 0.71% of 290,000 active; also: nearly all actives have a fitted effect of over 55% in size
Target sequence (A8B2U2 whole entry, looked up): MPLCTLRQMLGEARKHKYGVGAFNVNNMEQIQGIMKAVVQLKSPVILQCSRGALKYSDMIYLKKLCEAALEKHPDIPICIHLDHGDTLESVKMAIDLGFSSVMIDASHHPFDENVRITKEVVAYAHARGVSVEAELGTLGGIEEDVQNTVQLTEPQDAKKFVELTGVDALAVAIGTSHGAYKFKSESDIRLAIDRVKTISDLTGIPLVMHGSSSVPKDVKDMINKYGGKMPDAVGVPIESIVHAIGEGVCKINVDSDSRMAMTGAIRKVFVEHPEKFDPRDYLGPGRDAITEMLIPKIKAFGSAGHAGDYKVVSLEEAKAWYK
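40 nM FBPA preincubated 10 min at RT with compound (up to 57.5 uM final), then substrate plus GAPDH/TPI/NAD/arsenate coupling and diaphorase/resazurin added. Fluorescence read after 20 min at RT, 525/598 nm.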
Pf growth 96h: P. falciparum growth inhibition at 96 hours | Potency, µM (highest dose often 28.7 µM), most hits filed as inhibitors | P. falciparum luciferase reporter growth, 96 h | 6.9% of 320,000 active
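Two parasite generations (96 h, 37 C, 5% CO2) of compound exposure in infected erythrocytes (0.05% parasitemia, 2% hematocrit). Luciferase-reporter P. falciparum; decreased luminescence indicates inhibited growth, aimed at apicoplast-acting delayed death.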
Shiga toxin inh: blocks Shiga toxin action in Vero cells | AID 2315 | 9.2% of 290,000 active | Vero cells, Shiga toxin protein synthesis inhibition reporter | inhibition, % at 38.7 µM; in the data active = inhibition mostly above about 28%, no sharp cut-off; inactive = mostly below about 43%
NS1 inh: inhibitors of influenza NS1 protein function | Potency, µM (titrated, usually from 46.1 µM) | 0.4% of 270,000 active; calls by dose curve; also: actives are rising curves; nearly all actives have a fitted effect of over 50% in size
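OD600 was taken as the measure of yeast growth restored by compound in an NS1-expressing S. cerevisiae strain. Cells had been washed out of glucose medium and diluted 1:100 into galactose -URA medium, pH 6.0.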
Pf growth 48h: inhibits P. falciparum growth in the first generation, 48 h; 5.9% of 310,000 active; AID 504832; P. falciparum luciferase growth in erythrocytes, 48 h; Potency, µM (highest dose often 28.7 µM), usual class: inhibitors
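Firefly luciferase activity from engineered P. falciparum reports growth; inhibitors lower the luminescent signal. Cultures contained 2% hematocrit erythrocytes at 0.1% final parasitemia.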
Cycloheximide cs: affects cycloheximide protein synthesis inhibition readout, counter-screen; 12% of 300,000 active; max response, %; cell reporter, cycloheximide protein synthesis inhibition counterscreen; in the data active = max response mostly above about 13%, no sharp cut-off; inactive = mostly below about 14%; also: read at 38.3 µM for the half of the compounds with a filed dose
Large screens that a line does not name were inactive. Unless noted, calls follow the shape of the dose curve; as a rule, active = well fitted curve in the direction sought with a large enough effect; inconclusive = small, poorly fitted or top-dose-only effect, or another doubt; inactive = no such curve, though single readings can be large; an effect the other way counts as inactive or inconclusive.

COc1ccc(NS(=O)(=O)c2cc(NC(=O)c3ccco3)ccc2N2CCCCC2)cc1	Pf growth 96h 9.3µM, Pf growth 48h inconclusive
CC1CN(C(=O)CCC(=O)NCCc2ccccc2)c2ccccc2O1 (centres undefined)	Pf growth 96h inconclusive, Shiga toxin inh 35, Cycloheximide cs 25
O=C(Nc1ccc2c(c1)OCCO2)c1cccc(Cl)c1Cl	Shiga toxin inh 93, Cycloheximide cs 43
COc1ccc(OC)c(NC(=O)CN2C(=O)NC3(CCCc4ccccc43)C2=O)c1 (centres undefined)	Pf growth 96h inconclusive (no result: FBPA Giardia inh, Shiga toxin inh, NS1 inh, Cycloheximide cs)
COc1ccc(OC)c2nc(-c3cccnc3)ccc12	Shiga toxin inh 48, Cycloheximide cs 29 (no result: Pf growth 48h)
Cc1ccc2c(=O)c3ccccc3n(CCCN)c2c1C	FBPA Giardia inh inconclusive (no result: Pf growth 96h, NS1 inh, Pf growth 48h)
Cn1c(=O)c2cc(S(=O)(=O)Nc3cccc(F)c3)ccc2n(C)c1=O	Pf growth 96h 15µM (no result: Pf growth 48h)
O=C(/C=C/c1ccco1)OCC1CCCN2CCCCC12 (centres undefined)	none
CC(C)[C@H](NC(=O)c1ccccc1F)C(=O)Nc1nc2c(s1)CCCC2	Cycloheximide cs 42
COc1ccc(NC(=O)c2nn(C)c3c2CS(=O)(=O)c2ccccc2-3)cc1	Pf growth 96h inconclusive
Oc1ccc(/C=N/N2CCCCC2)c(O)c1O	FBPA Giardia inh 2.8µM
O=C(C[n+]1cnn(CC(=O)c2ccc(Cl)cc2Cl)c1)c1ccc([N+](=O)[O-])cc1	Pf growth 96h inconclusive, NS1 inh inconclusive, Pf growth 48h 3.7µM
CC1(c2ccccc2)NC(=O)N(CC(=O)N(CC(=O)Nc2ccccc2C(F)(F)F)Cc2ccco2)C1=O (centres undefined)	none (no result: FBPA Giardia inh, Shiga toxin inh, NS1 inh, Cycloheximide cs)
Cc1ccc(C(=O)/C=C\NCc2ccccc2)cc1	Shiga toxin inh 86, Cycloheximide cs 75
N#CCCN1CCN(C(=S)c2ccc(-c3cc(Cl)ccc3Cl)o2)CC1	Pf growth 96h 5.2µM, Pf growth 48h inconclusive
FC(F)(F)c1ccc(CN2C[C@@H]3C(c4ccc(C(F)(F)F)cc4)C4(c5ccccc5)CC3(C4)[C@H]2c2ccccc2)cc1 (some centres undefined)	none (no result: Pf growth 96h, Shiga toxin inh, NS1 inh, Pf growth 48h, Cycloheximide cs)
COC(=O)c1ccc(C23CC4(C2)[C@H](CN(CC2CCCCC2)[C@@H]4c2ccccc2)C3c2ccc(Cl)nc2)cc1 (some centres undefined)	Pf growth 96h 9.28µM, Pf growth 48h 9.28µM
CCOc1ccc(NC(=O)c2cc(C3CC3)nc3c2cnn3C(C)C)cc1OC	Pf growth 96h 13.1µM, Pf growth 48h 11.7µM (no result: FBPA Giardia inh, Shiga toxin inh, NS1 inh, Cycloheximide cs)
C=CCOC(=O)N[C@H](/C(C(=O)OC)=C(\C)NCc1ccccc1)c1cccc(C(F)(F)F)c1	none (no result: Pf growth 96h, Shiga toxin inh, NS1 inh, Pf growth 48h, Cycloheximide cs)
Cc1ccc(NC(=O)N2CCc3ccccc32)cc1C	Shiga toxin inh 98, Cycloheximide cs 31 (no result: NS1 inh)
CCN(CC)S(=O)(=O)c1ccc(Nc2ccc(-c3ccc4c(c3)OCCO4)nn2)cc1	Pf growth 96h inconclusive
FC(F)(F)c1ccc(CN2C[C@@H]3C(c4ccc(Cl)nc4)C4(c5cccnc5)CC3(C4)[C@H]2c2ccccc2)cc1 (some centres undefined)	Pf growth 96h 2.33µM, Pf growth 48h 3.29µM
O=C1Nc2ccccc2O/C1=C\c1ccccc1Br	Pf growth 96h inconclusive (no result: Pf growth 48h)
CC(C)=CC(=O)N1CCCc2ccccc21	none
COc1ccc(N2CCN(S(=O)(=O)CCNC(=O)C3CC(=O)N(c4ccccc4)C3)CC2)cc1 (centres undefined)	none
Cc1ccccc1CN(C)C(C)C(=O)NCc1ccccc1 (centres undefined)	none
CC1=NN(c2ccccc2)C(=O)/C1=C\c1ccc(Oc2ccc([N+](=O)[O-])cc2[N+](=O)[O-])cc1	none
Cc1ccc(C)c(NC(=O)CN(C)C(=O)c2ccc(S(=O)(=O)N3CCCCCC3)cc2)c1	Pf growth 48h inconclusive (no result: FBPA Giardia inh, Shiga toxin inh, NS1 inh, Cycloheximide cs)
Cc1csc(C(=O)O)c1NC(=O)c1c(Cl)cccc1Cl	Pf growth 48h inconclusive
COc1ccc(CNC(=O)CCNC(=O)c2ccco2)cc1OC	none (no result: FBPA Giardia inh, Shiga toxin inh, NS1 inh, Cycloheximide cs)
COc1c(Cl)cccc1NC(=O)c1c(NC(=O)Cc2ccccc2)sc2c1CCCC2	none (no result: FBPA Giardia inh, Pf growth 96h, NS1 inh, Pf growth 48h)
COc1ccc(C(NC(=O)CN2C(=O)NC3(CCc4ccccc43)C2=O)c2ccc(OC)cc2)cc1 (centres undefined)	Pf growth 96h inconclusive, Pf growth 48h 10µM (no result: FBPA Giardia inh, Shiga toxin inh, NS1 inh, Cycloheximide cs)
C[N+]1(C)CCc2cc(O)c(O)cc2[C@H]1Cc1ccc(O)c(O)c1	none (no result: FBPA Giardia inh, Pf growth 96h, Shiga toxin inh, Pf growth 48h, Cycloheximide cs)
O=C1c2ccc3c4c(ccc(c24)C(=O)N1c1cccc(O)c1)C(=O)N(c1cccc(O)c1)C3=O	FBPA Giardia inh inconclusive, Pf growth 96h 1.04µM, Pf growth 48h 1.85µM
